Laboratory results: ChEMBL document CHEMBL3988442, “University of Dundee, Small-Polar-MMV Screening Library” (2021)
For some of these results: Results with a measured potency or affinity are listed apart.

Tests used:
Parameters in all cases: scale not given: direction of the effect not stated beside the values
[1] = molecular target: Protein translocase subunit SecA (Escherichia coli (strain K12)) (UniProt P10408); assay: Assay to Identify E. coli SecA ATPase Inhibitors; type: functional; conditions: 30 µM
Protein translocase subunit SecA (Escherichia coli (strain K12)), sequence (P10408 whole entry): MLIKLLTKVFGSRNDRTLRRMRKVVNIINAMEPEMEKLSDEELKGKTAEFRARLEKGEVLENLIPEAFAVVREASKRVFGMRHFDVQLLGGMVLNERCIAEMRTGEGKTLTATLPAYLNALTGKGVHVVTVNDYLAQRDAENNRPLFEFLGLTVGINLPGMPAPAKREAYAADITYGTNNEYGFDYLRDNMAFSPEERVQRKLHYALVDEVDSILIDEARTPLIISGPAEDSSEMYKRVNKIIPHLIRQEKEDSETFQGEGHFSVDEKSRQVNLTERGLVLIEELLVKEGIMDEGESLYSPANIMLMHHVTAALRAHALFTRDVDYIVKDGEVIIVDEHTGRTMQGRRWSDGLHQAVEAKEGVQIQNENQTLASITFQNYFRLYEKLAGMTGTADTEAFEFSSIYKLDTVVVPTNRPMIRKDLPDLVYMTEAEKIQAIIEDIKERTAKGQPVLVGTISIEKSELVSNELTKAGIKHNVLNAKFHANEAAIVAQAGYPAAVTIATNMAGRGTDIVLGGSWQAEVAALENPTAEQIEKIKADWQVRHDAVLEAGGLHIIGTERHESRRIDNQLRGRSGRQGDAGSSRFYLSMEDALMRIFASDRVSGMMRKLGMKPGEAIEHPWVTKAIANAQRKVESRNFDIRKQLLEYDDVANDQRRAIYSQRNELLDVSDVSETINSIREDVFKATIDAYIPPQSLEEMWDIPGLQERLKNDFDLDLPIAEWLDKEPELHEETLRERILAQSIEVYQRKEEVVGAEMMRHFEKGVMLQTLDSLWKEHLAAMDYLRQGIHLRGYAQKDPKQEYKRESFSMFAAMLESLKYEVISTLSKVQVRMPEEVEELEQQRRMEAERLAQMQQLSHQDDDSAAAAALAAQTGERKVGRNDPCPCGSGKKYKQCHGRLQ

[2] = molecular target: T1, Ubiquitin-activating enzyme e1, putative (Leishmania donovani (strain BPK282A1)) (UniProt E9BSI1); assay: Leishmania donovani Ubiquitin Activating Enzyme (LdE1); type: functional; conditions: 30 µM
T1 sequence (whole entry): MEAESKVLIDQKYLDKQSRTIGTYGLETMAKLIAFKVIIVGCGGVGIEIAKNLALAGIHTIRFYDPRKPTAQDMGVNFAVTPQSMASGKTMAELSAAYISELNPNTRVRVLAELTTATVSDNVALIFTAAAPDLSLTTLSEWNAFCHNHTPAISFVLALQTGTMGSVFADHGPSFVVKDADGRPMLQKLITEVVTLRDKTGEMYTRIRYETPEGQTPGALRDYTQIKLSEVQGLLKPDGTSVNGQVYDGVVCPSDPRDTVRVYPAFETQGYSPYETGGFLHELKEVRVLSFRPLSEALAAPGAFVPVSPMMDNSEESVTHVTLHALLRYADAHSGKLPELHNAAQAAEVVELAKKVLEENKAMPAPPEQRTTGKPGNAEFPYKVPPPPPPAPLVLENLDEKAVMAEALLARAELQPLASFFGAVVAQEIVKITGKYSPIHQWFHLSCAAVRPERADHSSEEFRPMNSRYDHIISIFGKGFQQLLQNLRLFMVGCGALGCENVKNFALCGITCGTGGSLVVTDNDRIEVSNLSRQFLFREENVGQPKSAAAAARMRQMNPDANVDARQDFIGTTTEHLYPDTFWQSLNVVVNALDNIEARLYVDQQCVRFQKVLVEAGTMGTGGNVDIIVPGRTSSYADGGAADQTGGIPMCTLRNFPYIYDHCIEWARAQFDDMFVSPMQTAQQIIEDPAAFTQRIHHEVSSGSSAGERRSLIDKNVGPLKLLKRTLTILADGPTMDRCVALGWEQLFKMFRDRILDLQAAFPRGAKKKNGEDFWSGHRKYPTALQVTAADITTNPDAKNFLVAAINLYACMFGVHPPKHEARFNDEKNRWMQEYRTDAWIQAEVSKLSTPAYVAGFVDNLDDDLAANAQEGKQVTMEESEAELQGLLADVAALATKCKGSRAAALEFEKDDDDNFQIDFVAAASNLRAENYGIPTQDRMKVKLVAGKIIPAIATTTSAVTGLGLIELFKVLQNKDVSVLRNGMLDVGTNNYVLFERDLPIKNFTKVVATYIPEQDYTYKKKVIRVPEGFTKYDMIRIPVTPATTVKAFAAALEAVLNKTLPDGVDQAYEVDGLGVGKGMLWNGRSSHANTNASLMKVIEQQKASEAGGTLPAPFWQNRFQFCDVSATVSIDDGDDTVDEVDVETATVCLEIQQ

[3] = molecular target: AMP-activated protein kinase, AMPK (Homo sapiens) (UniProt P54646+O43741+P54619+Q9UGJ0+Q9Y478+Q13131+Q9UGI9); assay: AMP-dependent Kinase enzyme assay. An in vitro enzyme assay that detects ADP turnover that is directly proportional to AMPK activity. This uses naive AMPK that is activated during the assay with MK-8722; type: functional; conditions: 30 µM
[4] = molecular target: Sialic acid-binding Ig-like lectin 9 (Homo sapiens) (UniProt Q9Y336); assay: Hs-Siglec9 ALPHAscreen SOP 20170721; conditions: 10 µM
Sialic acid-binding Ig-like lectin 9 (Homo sapiens), sequence (Q9Y336 whole entry): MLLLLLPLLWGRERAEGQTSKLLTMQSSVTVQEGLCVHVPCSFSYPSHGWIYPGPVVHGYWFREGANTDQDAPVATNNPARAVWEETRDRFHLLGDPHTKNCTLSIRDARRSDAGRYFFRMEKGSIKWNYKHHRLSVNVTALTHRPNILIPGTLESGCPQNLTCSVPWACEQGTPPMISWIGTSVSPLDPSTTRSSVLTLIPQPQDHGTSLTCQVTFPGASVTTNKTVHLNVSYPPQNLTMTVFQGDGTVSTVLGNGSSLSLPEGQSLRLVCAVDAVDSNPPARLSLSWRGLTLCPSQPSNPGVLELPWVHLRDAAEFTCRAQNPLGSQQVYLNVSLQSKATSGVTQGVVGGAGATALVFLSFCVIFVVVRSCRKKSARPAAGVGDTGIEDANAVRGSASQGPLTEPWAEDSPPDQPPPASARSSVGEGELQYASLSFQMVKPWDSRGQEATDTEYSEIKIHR

Trypanosoma cruzi = assay: Trypanosoma cruzi phosphomannomutase and mannose-1-phosphate guanylyltransferase assay; type: functional; conditions: 10 µM
[5] = molecular target: T2, Arginase-2, mitochondrial (Homo sapiens) (UniProt P78540); assay: in vitro enzyme assay to detect the production of urea directly proportional to the activity of Arginase II; type: functional; conditions: 33.3 µM; further: in the data most compounds retested in dose-response had high values
T2 sequence (whole entry): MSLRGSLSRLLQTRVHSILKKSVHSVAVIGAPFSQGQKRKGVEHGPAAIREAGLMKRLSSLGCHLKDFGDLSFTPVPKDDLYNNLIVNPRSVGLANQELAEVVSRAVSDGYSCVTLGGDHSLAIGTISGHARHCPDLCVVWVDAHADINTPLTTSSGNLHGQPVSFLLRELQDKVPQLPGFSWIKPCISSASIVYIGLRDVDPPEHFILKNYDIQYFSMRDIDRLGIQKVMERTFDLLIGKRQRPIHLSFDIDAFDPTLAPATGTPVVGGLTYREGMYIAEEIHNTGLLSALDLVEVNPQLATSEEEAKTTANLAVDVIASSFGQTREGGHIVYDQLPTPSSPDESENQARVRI

[6] = molecular target: T3, Proteasome subunit beta (Trypanosoma cruzi) (UniProt O96673); assay: Trypanosoma cruzi proteasome chymotrypsin-like activity (TcProtChymo) assay.; further: in the data most compounds retested in dose-response had high values; type: functional; conditions: 9.37 µM
T3 sequence (whole entry): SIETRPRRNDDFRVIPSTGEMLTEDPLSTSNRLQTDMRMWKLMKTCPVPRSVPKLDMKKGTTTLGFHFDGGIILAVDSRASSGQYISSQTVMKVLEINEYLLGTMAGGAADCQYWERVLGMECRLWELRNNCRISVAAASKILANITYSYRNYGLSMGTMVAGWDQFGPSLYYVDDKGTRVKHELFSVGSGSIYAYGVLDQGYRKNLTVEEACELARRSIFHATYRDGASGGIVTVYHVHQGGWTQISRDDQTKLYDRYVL

Homo sapiens = organism: Homo sapiens; assay: To identify inhibition of the IFN signalling (Jak-Stat) pathway via expression of an eGFP reporter gene under the control of an IFN-stimulated response element (ISRE) containing MxA promoter.; type: functional; conditions: 30 µM
[7] = molecular target: T4, Tyrosyl-tRNA synthetase, putative (Trypanosoma cruzi (strain CL Brener)) (UniProt Q4DSP6); assay: Trypanosoma cruzi tyrosyl tRNA synthetase (TcYRS) _High Tyrosine SOP; type: functional; conditions: 30 µM; further: in the data most compounds retested in dose-response had high values
T4 sequence (whole entry): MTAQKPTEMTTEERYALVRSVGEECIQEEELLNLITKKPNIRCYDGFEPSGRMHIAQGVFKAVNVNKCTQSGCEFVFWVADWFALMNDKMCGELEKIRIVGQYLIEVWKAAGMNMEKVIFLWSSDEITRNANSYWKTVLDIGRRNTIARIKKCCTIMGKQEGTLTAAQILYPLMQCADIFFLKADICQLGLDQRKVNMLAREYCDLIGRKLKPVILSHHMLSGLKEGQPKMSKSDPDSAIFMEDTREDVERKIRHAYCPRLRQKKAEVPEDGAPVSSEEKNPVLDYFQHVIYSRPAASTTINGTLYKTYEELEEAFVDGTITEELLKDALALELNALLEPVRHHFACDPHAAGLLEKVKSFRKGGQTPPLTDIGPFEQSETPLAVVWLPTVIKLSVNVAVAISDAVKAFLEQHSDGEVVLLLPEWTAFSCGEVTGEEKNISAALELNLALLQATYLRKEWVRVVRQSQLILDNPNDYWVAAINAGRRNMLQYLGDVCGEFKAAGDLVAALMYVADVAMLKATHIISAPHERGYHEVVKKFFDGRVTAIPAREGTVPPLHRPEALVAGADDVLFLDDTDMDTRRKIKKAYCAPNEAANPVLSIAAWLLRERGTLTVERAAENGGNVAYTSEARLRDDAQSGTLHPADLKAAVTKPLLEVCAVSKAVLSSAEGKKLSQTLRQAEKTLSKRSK

[8] = molecular target: T4, Tyrosyl-tRNA synthetase, putative (Trypanosoma cruzi (strain CL Brener)); assay: Trypanosoma cruzi tyrosyl tRNA synthetase (TcYRS) SOP; type: functional; conditions: 30 µM
[9] = molecular target: Chromo domain-containing protein 1 (Saccharomyces cerevisiae (strain ATCC 204508 / S288c) (Baker's yeast)) (UniProt P32657); assay: ScCHD-1 Enzyme Inhibition Assay; type: functional; conditions: 30 µM; further: in the data most compounds retested in dose-response had high values
Chromo domain-containing protein 1 (Saccharomyces cerevisiae (strain ATCC 204508 / S288c) (Baker's yeast)), sequence (P32657 whole entry, the tested form may be a part): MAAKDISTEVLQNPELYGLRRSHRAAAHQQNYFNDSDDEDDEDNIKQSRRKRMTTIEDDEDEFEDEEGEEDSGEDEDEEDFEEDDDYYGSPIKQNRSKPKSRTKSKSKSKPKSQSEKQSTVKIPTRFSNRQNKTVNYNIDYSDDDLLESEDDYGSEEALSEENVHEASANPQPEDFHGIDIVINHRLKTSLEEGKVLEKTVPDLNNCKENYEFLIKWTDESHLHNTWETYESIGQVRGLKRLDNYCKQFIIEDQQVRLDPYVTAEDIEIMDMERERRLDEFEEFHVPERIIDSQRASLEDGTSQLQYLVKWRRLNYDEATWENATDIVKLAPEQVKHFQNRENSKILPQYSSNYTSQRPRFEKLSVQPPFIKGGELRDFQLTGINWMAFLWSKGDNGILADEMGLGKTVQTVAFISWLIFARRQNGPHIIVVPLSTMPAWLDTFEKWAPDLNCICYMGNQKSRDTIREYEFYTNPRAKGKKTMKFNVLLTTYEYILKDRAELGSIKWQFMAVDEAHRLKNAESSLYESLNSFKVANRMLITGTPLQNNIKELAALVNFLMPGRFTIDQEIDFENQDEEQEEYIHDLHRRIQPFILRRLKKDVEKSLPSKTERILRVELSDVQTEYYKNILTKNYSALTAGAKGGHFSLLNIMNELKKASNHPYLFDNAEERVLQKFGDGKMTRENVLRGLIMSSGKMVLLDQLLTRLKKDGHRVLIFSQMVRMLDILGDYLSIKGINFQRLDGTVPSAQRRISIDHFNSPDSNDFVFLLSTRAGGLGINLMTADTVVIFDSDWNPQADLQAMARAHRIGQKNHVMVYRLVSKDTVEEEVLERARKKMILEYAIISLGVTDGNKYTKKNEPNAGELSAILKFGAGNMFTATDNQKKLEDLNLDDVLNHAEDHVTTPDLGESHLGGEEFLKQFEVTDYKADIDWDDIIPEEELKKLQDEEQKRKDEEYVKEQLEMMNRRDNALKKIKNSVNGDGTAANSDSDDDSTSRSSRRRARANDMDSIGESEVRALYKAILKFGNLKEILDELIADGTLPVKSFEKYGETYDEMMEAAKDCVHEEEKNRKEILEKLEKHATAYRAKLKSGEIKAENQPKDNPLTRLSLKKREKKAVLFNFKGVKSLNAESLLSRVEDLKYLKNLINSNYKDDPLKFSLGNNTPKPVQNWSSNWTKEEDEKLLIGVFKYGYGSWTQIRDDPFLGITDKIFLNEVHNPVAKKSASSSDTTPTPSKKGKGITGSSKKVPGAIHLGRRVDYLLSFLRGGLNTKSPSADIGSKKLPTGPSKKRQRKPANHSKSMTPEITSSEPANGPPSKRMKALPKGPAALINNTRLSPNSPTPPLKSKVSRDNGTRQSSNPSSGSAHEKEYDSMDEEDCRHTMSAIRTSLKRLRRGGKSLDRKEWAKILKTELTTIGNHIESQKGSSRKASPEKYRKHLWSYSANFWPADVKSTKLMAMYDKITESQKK

Row | Compound | Percent Effect [1] | Percent Effect [2] | Percent Effect [3] | Percent Effect [4] | Percent Effect (Trypanosoma cruzi) | Percent Effect [5] | Percent Effect [6] | Percent Effect (Homo sapiens) | Percent Effect [7] | Percent Effect [8] | Percent Effect [9]
1 | COc1cc(CNC(=O)CNc2cc(Cl)ccc2OC)ccn1 | -4.04% | 0% | -0.0708% | 2.86% | -2.55% | 0.802% | 3.6% | 9.38% | -4.43% | 3.7% | 0.373%
2 | Cc1cc(C)n(CC2CCCCN2CC(=O)Nc2cccnc2)n1 (stereo not given) | -6.69% | 13.3% | -13.7% | 36.3% | 9.25% | 12.5% | -1.74% | 6.67% | 0.546% | 16.1% | -6.32%
3 | COC(=O)CNC(=O)CSCc1nc(O)c2cc(C(C)C)sc2n1 | 0.0478% | -6.67% | 10.7% | 2.72% | -2.95% | -9.68% | 7.58% | -3.98% | -3.17% | 5.13% | -1.35%
4 | O=C(NCC(F)F)N1CCC(n2ccc(C(F)(F)F)n2)CC1 | -2.09% | 5.48% | -1.59% | 3.79% | 5.09% | 8.64% | 10.3% | 0.988% | 2.15% | 7.5% | -4.48%
5 | CNC(=O)c1cc2c(nc1NC(C)C)CCN(C(=O)NC(C)C)CC2 | -2.44% | 0% | -4.24% | -6.22% | -2.64% | -0.744% | -2.83% | -8.82% | 6.45% | 6.17% | -0.531%
